Compound activity deposited in PubChem BioAssay by several laboratories.
GASC-1 inh = inhibitors of human GASC-1 (JMJD2C) demethylase; inhibition, % at 2.35 µM; 0.069% of 330,000 active; GST-JMJD2C(1-420) H3K9me3 demethylation, DELFIA europium;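 active means more than half of a compound's replicate wells show inhibition beyond 50%, single wells judged on their own value; inconclusive means some, but no more than half, of replicates pass 50% inhibition; inactive means no replicate passes 50% inhibition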;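 further: signal counts dimethyl H3K9 product captured on neutravidin plate; 0% = median of DMSO wells and 100% = 0.3 times that DMSO median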
Target sequence (Q9H3R0 1-420 limits assumed): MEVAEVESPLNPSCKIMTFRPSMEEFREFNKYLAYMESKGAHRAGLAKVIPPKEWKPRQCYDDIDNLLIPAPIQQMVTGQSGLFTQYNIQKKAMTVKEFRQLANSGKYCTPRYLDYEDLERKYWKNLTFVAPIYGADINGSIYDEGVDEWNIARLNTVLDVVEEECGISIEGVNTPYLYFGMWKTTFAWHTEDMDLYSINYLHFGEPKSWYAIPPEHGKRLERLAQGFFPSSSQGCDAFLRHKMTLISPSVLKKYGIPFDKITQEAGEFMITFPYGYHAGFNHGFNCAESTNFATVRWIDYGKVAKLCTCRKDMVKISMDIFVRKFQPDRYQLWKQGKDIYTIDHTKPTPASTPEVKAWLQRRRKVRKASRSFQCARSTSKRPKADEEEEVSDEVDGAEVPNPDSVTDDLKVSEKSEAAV
SMARCA2 act = increases SMARCA2 function in MMTV reporter cells; MG213 cells, MMTV-luciferase reporter, dexamethasone, overnight; activation, % at 9.1 µM; 1% of 370,000 active; in the data active means activation above about 7.8%;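 further: 0% = vehicle wells and 100% = reference activator wells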
M18AAP inhibitor = PfM18AAP enzyme inhibition; inhibition, % at 7.35 µM; recombinant PfM18AAP, H-Glu-NHMec fluorogenic cleavage; AID 1822; 1.2% of 290,000 active;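 active means inhibition above the campaign mean inhibition over all tested compounds plus 3 SD, cut at about 28% in these data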;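 further: 0% = plate median of test compound wells and 100% = 2 mM ZnCl2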
Granule exo inh = blocks lytic granule exocytosis; TALL-104 LAMP-1 surface exposure, flow cytometry; cells stimulated with thapsigargin and PMA; inhibition, % at 10 µM; 0.66% of 360,000 active; AID 651702;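 active means inhibition above about 55%, limit read from the data; inconclusive means no clear call, values can overlap the other calls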
MIN6 prolif = inducers of beta-cell replication in MIN6 cells | MIN6 cells proliferation, ATPlite luminescence, 48 h; cells starved in 0.2% serum; 100% = growth in 10% serum | 0.29% of 330,000 active | proliferation, % at 10 µM;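 active means compounds whose signal lies at least 3.5 SD above the mean of all wells on their plate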;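 further: 0% = DMSO-treated cells in low-serum medium and 100% = 10% serum control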
ALR H2O2 inh = blocks human ALR sulfhydryl oxidase activity | inhibition, % (no concentration beside the values) | 3.8% of 290,000 active | AID 485317 | purified ALR, DTT oxidation, H2O2 HRP-luminol luminescence;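 active means mean replicate inhibition above about 79%, with every replicate also reaching it, limit read from the data; inconclusive means only one of the two criteria met; inactive means mean below limit and not every replicate reaching it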
Target sequence (P55789 whole entry, looked up): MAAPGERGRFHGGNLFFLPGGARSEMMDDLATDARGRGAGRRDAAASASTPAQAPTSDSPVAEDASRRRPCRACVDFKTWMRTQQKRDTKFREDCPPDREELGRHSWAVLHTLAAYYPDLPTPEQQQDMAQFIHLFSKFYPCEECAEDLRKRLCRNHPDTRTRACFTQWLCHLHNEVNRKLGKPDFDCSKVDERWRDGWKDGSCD
Numbers without * were called inactive; ? = inconclusive; / = no result given. Hits are enriched below; roughly 5.4% of the tested compounds scored in any of these assays.

SMILES | GASC-1 inh | SMARCA2 act | M18AAP inhibitor | Granule exo inh | MIN6 prolif | ALR H2O2 inh
CC(C)CNC(=O)C1(C)CCCN1C(=O)c1cccnc1 (configuration not stated) | / | -1 | / | 8 | / | /
Cc1noc(C)c1C(=O)Nc1sccc1C(N)=O | 5 | 7.9* | / | 4 | 0 | 0
COc1cccc(NC(=O)Nc2cccs2)c1 | 4 | 1 | 25 | -2 | -3 | 29
COc1cccc(NC(=O)CSC2=C(C#N)C(c3ccco3)C3=C(CCCC3=O)N2)c1 (configuration not stated) | -1 | -3 | 23 | 0 | 0 | 59
CN(C)c1ccc(/C=N/NC(=O)c2ccc3nc[nH]c3c2)cc1 | -3 | -1 | -4 | -2 | -4 | /
O=C(NN=Cc1cc(Br)c(O)c(Br)c1)c1ccccc1NS(=O)(=O)c1cccs1 | 11 | 1 | / | -4 | -5 | 89*
Cc1csc(NC(=O)C2C3C=CC(O3)C2C(=O)O)n1 (configuration not stated) | -4 | 5 | 3 | -2 | 1 | 98*
Oc1ccc(C2C[C@H]3CC[C@@H]2C3)cc1O (some centres not stated) | -1 | -4 | 83* | 2 | -6 | 99*
Cc1cnc(CNc2nc3cc(-c4ccccc4C)sc3c(=O)n2C)cn1 | / | 0 | / | -16 | / | /
Cc1cc2c(Nc3ccc(O)cc3)ncnc2s1 | -22 | -2 | -11 | -1 | -3 | 94*
Cn1c(=O)[nH]c(=O)c2c1nc(Br)n2CCCSc1nc2ccccc2o1 | 4 | -6 | -3 | -1 | -4 | 98*
COc1ccccc1OCCC(=O)OCC(=O)NCc1ccc(Cl)cc1 | 3 | -4 | -1 | 0 | -2 | 97*
COc1ccc(-n2c(COc3cccc4ccccc34)nnc2SCC#N)cc1 | 18 | 0 | 29* | 10 | 0 | -5
C/C(=N\Nc1nc(N)cc(Cl)n1)c1cccc(N)c1 | 21 | 3 | 4 | -9 | 0 | /
COC(=O)c1cc(S(=O)(=O)N2CCN(c3ccccc3Cl)CC2)cn1C | / | -6 | / | / | / | /
C[C@](N)(Cc1ccc(O)c(O)c1)C(=O)O | / | -5 | 65* | 0 | / | /
CCOC(=O)Cc1nc(N2CCN(CCO)CC2)c2c(C)c(C(=O)OCC)sc2n1 | / | -6 | / | / | / | /
CC(=O)NC1C(=O)N(CCN2CCOCC2)c2ccc(Cl)cc21 (configuration not stated) | -2 | -3 | 22 | 0 | / | -19
O=C(NCCCN1CCN(c2ccccc2)CC1)C1CCCN(c2ncnc3c2nc2n3CCCCC2)C1 (configuration not stated) | 1 | 4 | 1 | 3 | 2 | 99*
CCOc1cccc(CN2CCCC(N3CCc4ccccc4C3)C2)c1O (configuration not stated) | -1 | -2 | 2 | -2 | 0 | /
COc1cc(N2CCCC2)c(OC)cc1/C=C1/NC(=S)NC1=O | 2 | -2 | 28* | -6 | 0 | 1
CCN(c1cccc(C)c1)S(=O)(=O)c1ccc2c(c1)oc(=O)n2C | 16 | -1 | -8 | -3 | 1 | -10
O=C(NCC(c1cccnc1)N1CCN(c2ccccc2)CC1)C1CCCCC1 (configuration not stated) | -2 | 0 | -7 | -1 | 0 | 88*
O=C(/C=C/c1ccc2c(c1)OCO2)Nc1c(C(=O)O)[nH]c2ccccc12 | 0 | 1 | -6 | 1 | 0 | 98*
COc1ccc(OC)c(S(=O)(=O)NC2CCN(Cc3ccccc3)CC2)c1 | -2 | -1 | -4 | 7 | -2 | 1
SMILES | GASC-1 inh | SMARCA2 act | M18AAP inhibitor | Granule exo inh | MIN6 prolif | ALR H2O2 inh
O=c1[nH]cc(N=Cc2cc(Cl)cc(Cl)c2O)c(=O)[nH]1 | 66* | -2 | -4 | 30 | -3 | -26
Cn1ccnc1SCC(=O)Nc1ccc2nc(SCC(=O)NC3CC3)sc2c1 | 8 | / | 14 | / | -1 | 98*
Cc1c(C(=O)NNc2c(Cl)cccc2Cl)n(C)oc1=O | 9 | 2 | 8 | -5 | 3 | 98*
COc1cccc(C(=O)O/N=C(\N)c2ccncc2)c1 | 1 | 7.8* | -5 | -1 | -5 | 2
O=S(=O)(c1ccccc1)N1CCN(c2ncccn2)CC1 | -32 | -2 | 4 | -5 | -1 | 6
O=C(O)CN1C(=O)/C(=C\c2cccc(OCc3ccc(Cl)cc3Cl)c2)SC1=S | -23 | 3 | 3 | 7 | -4 | 99*
CC(=O)c1cc(-c2ccc([N+](=O)[O-])cc2)c(=O)n2c1CCC2 | / | -1 | / | / | / | /
CCn1c(SCC(=O)NN=Cc2cccc(OCc3ccccc3)c2)nnc1-c1ccc(OC)c(OC)c1 | / | 6 | / | / | / | /
COC(=O)C1=C(C)N(Cc2ccccc2C(F)(F)F)C(=NCc2cc(OC)c(OC)c(OC)c2)NC1c1cccc(F)c1 (configuration not stated) | / | -4 | / | / | / | /
O=C1CC(N2CCN(Cc3ccccc3)CC2)C(=O)N1 (configuration not stated) | 13 | 0 | 5 | 3 | -3 | 11
COc1ccc(-c2ccn(-c3cccc(F)n3)n2)cc1 | / | 5 | 32* | -2 | -1 | /
CCOC(=O)CSc1nc2sc3c(c2c(=O)n1-c1ccc(OC)cc1)CCN(C)C3 | 3 | -3 | 7 | 7 | -2 | 99*
CC1=C(C(=O)N2CCOCC2)C(c2ccc(O)cc2)NC(=S)N1 (configuration not stated) | 2 | -5 | 5 | -4 | 0 | 2
CCN(CC)S(=O)(=O)c1ccc(N=Nc2c(C)[nH]n(C(N)=S)c2=O)cc1 | 5 | -1 | 9 | -2 | -2 | 95*
C[C@@H]1CN(c2ccc(N3CCNC[C@H]3C)cc2C#N)CCN1Cc1ccccc1 | / | -2 | / | / | / | /
O=C(CSC1=NS(=O)(=O)c2cc(F)ccc2N1)Nc1cccc(F)c1 | -3 | 1 | / | -4 | 0 | 97*
